Experiments:
Conditions in all cases: concentration: 1 μM, replicates: in singlicate; n = 1
NEK11 = tested on: NEK11
NEK1 = tested on: NEK1
NEK2 = tested on: NEK2
NEK3 = tested on: NEK3
NEK4 = tested on: NEK4
NEK5 = tested on: NEK5
NEK6 = tested on: NEK6
NEK7 = tested on: NEK7
NEK9 = tested on: NEK9
NIK = tested on: T1, NIK
T1 construct: gene MAP3K14

NIM1 = tested on: T2, NIM1
T2 construct: gene MGC42105

NLK = tested on: NLK
OSR1 = tested on: T3, OSR1
T3 construct: gene OXSR1

PAK1 = tested on: PAK1
PAK2 = tested on: PAK2
PAK3 = tested on: PAK3
PAK4 = tested on: PAK4
PAK6 = tested on: PAK6
PAK7 = tested on: PAK7
PCTK1 = tested on: T4, PCTK1
T4 construct: gene CDK16
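Note: KINOMEscan kinase panel screen.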

| SMILES | %Inh (NEK11) | %Inh (NEK1) | %Inh (NEK2) | %Inh (NEK3) | %Inh (NEK4) | %Inh (NEK5) | %Inh (NEK6) | %Inh (NEK7) | %Inh (NEK9) | %Inh (NIK) | %Inh (NIM1) | %Inh (NLK) | %Inh (OSR1) | %Inh (PAK1) | %Inh (PAK2) | %Inh (PAK3) | %Inh (PAK4) | %Inh (PAK6) | %Inh (PAK7) | %Inh (PCTK1) |
| --- | --- | --- | --- | --- | --- | --- | --- | --- | --- | --- | --- | --- | --- | --- | --- | --- | --- | --- | --- | --- |
| Fc1cc(Cl)ccc1Nc1ccnc2cc(-c3ccc(CN4CCOCC4)o3)ccc12 [GW560109] | 0% | 0% | 13% | 0% | 15% | 1% | 0% | 3% | 0% | 4% | 15% | 10% | 8% | 0% | 0% | 5% | 0% | 0% | 0% | 1% |
| Cc1ccc(C)c(NC(=O)Nc2ccc(C)c(-c3ccc(C(=O)Nc4ccncc4)cc3)c2)c1 [GSK1398473] | 0% | 0% | 1% | 5% | 0% | 8% | 1% | 0% | 7% | 4% | 1% | 50% | 2% | 21% | 15% | 15% | 0% | 0% | 0% | 13% |
| N#Cc1cnc2cc(-c3cnc(CNCCN4CCOCC4)s3)ccc2c1Nc1ccc(Oc2ccccc2)cc1 [GW664114] | 25% | 0% | 82% | 20% | 1% | 0% | 0% | 0% | 17% | 0% | 12% | 0% | 0% | 10% | 0% | 21% | 0% | 10% | 2% | 28% |
| Cc1cccc(Nc2nc(NCCN)ncc2C(N)=O)c1 [GSK1292139] | 3% | 0% | 0% | 31% | 29% | 47% | 0% | 0% | 18% | 0% | 29% | 0% | 15% | 16% | 48% | 16% | 93% | 76% | 98.6% | 3% |
| COc1ccc(NC(=O)c2ccoc2)cc1-c1ccc(C(=O)NCC2CC2)cc1 [GW810437] | 0% | 0% | 0% | 37% | 0% | 0% | 0% | 0% | 7% | 40% | 41% | 11% | 17% | 0% | 44% | 24% | 0% | 0% | 10% | 4% |
| CC(=O)Nc1cn2nc(Oc3cccc(NC(=O)c4cccc(C(F)(F)F)c4)c3)ccc2n1 | 0% | 0% | 0% | 8% | 0% | 8% | 3% | 0% | 0% | 0% | 0% | 16% | 0% | 9% | 15% | 16% | 15% | 12% | 0% | 0% |
| O=C(O)C(F)(F)F.O=c1[nH]ccc2nc(N[C@@H]3CCNC3)nc(Nc3cc(Cl)cc(Cl)c3)c12 [GSK2188764] | 0% | 28% | 23% | 23% | 17% | 14% | 0% | 13% | 25% | 64% | 67% | 19% | 54% | 92.2% | 78% | 96.9% | 96.4% | 96% | 99.9% | 7% |
| NCCC(NC(=O)c1cc(Br)c(-c2ccnc3[nH]ccc23)s1)c1ccccc1.O=C(O)C(F)(F)F.O=C(O)C(F)(F)F (centres unmarked) [GSK1307810] | 30% | 71% | 19% | 0% | 0% | 96.3% | 3% | 0% | 4% | 49% | 7% | 3% | 10% | 19% | 56% | 76% | 74% | 62% | 86% | 1% |
| Cc1ccc(NC(=O)c2cccc(N3CCCCC3)c2)cc1-c1ccc(C(=O)NCC2CC2)cc1 [GSK1917008] | 0% | 27% | 16% | 11% | 23% | 12% | 0% | 13% | 35% | 68% | 15% | 5% | 24% | 14% | 24% | 21% | 0% | 0% | 2% | 12% |
| COC(=O)Nc1nc2cc(Oc3ccc(NC(=O)Nc4cccc(SC)c4)cc3)ccc2[nH]1.Cl [GW697999] | 22% | 0% | 0% | 4% | 4% | 11% | 0% | 0% | 3% | 0% | 32% | 0% | 15% | 0% | 0% | 29% | 0% | 0% | 0% | 3% |

— publication PMC5540273 (PLoS ONE, 2017)
